The panel holds about 83,000 compounds, 20% with a hit somewhere; the sample as a whole holds those more often.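 Treatment: one concentration, 48 hours, 96-well format. Scoring: percent growth, with anything below 10 considered active.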 Values without a mark were called inactive. Activity calls are given as the source filed them.
Test system: HL-60(TB) leukemia
Experiment: NCI-60 one-dose screen, 48 h (100 = growth as untreated, 0 = no growth, -100 = all killed)
Settings: 10 µM unless noted

Question: Which growth does the source give for COc1cc(N=Nc2cc(Cc3ccc(N(C)C)cc3)c(N)cc2N(C)C)c2ncccc2c1 here?
Answer: -55.5% (active)

Question: How did the growth turn out when CC(=O)N1N=C(c2ccc(Cl)cc2)CC1c1sc(Cl)nc1Cl (centres undefined) was run?
Answer: 89.5%

Question: With Nc1ncn([C@@H]2O[C@H](CO)[C@@H](O)C2(F)F)c(=O)n1 as the molecule, how does the growth read?
Answer: 25.2%

Question: Cc1[nH]n(-c2cccc(Cl)c2)c(=O)c1/C=C1\C=c2ccccc2=CC1=O was tested. Which growth did it give?
Answer: 104%

Question: How did the growth turn out when CCN(CC)CC(O)c1cc(-c2ccc(Cl)cc2)nc2cc(Cl)ccc12 (centres undefined) was run?
Answer: 17.9%

Question: With CS(=O)(=O)Nc1cc(-c2ccc3ncc(C#N)c(Nc4ccc(F)c(Cl)c4)c3c2)cnc1Cl as the molecule, how does the growth read?
Answer: 0.119% (active)

Question: CNC(=S)N/N=C/CSC/C=N/NC(=S)NC was tested. Which growth did it give?
Answer: 85%

Question: For Cc1cc(SC#N)cc(C(C)(C)C)c1O, which growth is on record?
Answer: 74.3%

Question: For COc1cc(NCCCN=C(N)NC(N)=NC(C)C)c2ncccc2c1, which growth is on record?
Answer: 85.7%

Question: How did the growth turn out when Nc1c(C(=O)Nc2ccnc3ccccc23)sc2nc3c(cc12)CN(Cc1ccccc1)CC3 was run?
Answer: 32.7%

Question: How did the growth turn out when COc1cc(/C=C2\SC(=S)N(/C=C/c3nc4ccccc4[nH]c3=O)C2=O)cc(OC)c1OC was run?
Answer: 70%

Question: For CC(=O)OC[C@H]1OC(Sc2sc(C(=O)c3ccc(Cl)cc3)c(N)c2-c2nc3ccccc3s2)[C@H](OC(C)=O)[C@@H](OC(C)=O)[C@@H]1OC(C)=O (some centres undefined), which growth is on record?
Answer: 108%

Question: COc1ccc(/C=C/C(=O)N2CCC(O)CC2)cc1OC1CCCC1 was tested. Which growth did it give?
Answer: 101%

Question: Which growth does the source give for Cc1ccc2c(c1)C(C)Cc1c(Cl)ncnc1N2C (centres undefined) here?
Answer: 17.3%

— PubChem BioAssay (NCI)
